# Laboratory results taken from PubChem BioAssay AID652154 (Broad Institute, 2013).
# Hit rate of the full screen: of about 360,000 compounds, about 4,200 (1.2%) were called active. The entries come from a sample that favours actives as a whole. Unmarked numbers belong to inactive results.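 Rule for the calls: active = mean replicate inhibition at least 60% with every replicate also reaching 60%; inconclusive = only one of the two criteria is met; inactive = mean below 60% and not all replicates reaching 60%.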
# Assay: PAX8 transcriptional activity inhibition in RMG-I – RMG-I cells, luciferase, single concentration, primary screen (AID 652154);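 note: luciferase light reporting Pax8 driven TPO promoter activity; plate controls were median of neutral control wells for no effect and mitoxantrone controls for full effect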
# Conditions: RMG-I TPO-luciferase reporter, SteadyGlo, 24 h; at 12.6 µM; stronger effect = higher value
row,SMILES,inhibition
1,C[C@@H]1CCCCO[C@@H](CN(C)CC2CC2)[C@H](C)CN([C@H](C)CO)C(=O)c2cc(NS(=O)(=O)c3ccccc3)ccc2O1,3.85%
2,CCCCCCCCn1c2c(c(=N)c3c1CCC3)CCCC2,96.6% (active)
3,C[C@@H]1CN([C@H](C)CO)S(=O)(=O)c2ccc(/C=C/c3ccccc3)cc2O[C@@H]1CN(C)Cc1ccccc1,31%
4,C[C@H](CO)N1C[C@H](C)[C@@H](CN(C)C(=O)Nc2ccc3c(c2)OCO3)Oc2ccc(NC(=O)NC3CCCCC3)cc2CC1=O,-23.2%
5,C=CCn1c(COc2cccc3cccnc23)nnc1SCC(=O)OC,21.9%
6,CCCCc1c(-c2ccc(Br)cc2)ncn1CCc1ccccc1OC,74% (active)
7,CCCN1[C@H](C(=O)N2CCOCC2)[C@@H](CO)[C@@H]2Cn3c(ccc(/C=C/c4ccccc4)c3=O)[C@@H]21,78.4% (active)
8,CCC(=O)N1[C@@H]2c3ccc(-c4ccc(F)cc4)c(=O)n3C[C@H]1[C@H](CO)[C@H]2C(=O)N(C)C,7.01%
9,O=C(C1CCOCC1)N1C[C@H]2[C@@H](c3ccccc31)[C@@H](CO)N2Cc1ccccc1F,-11.6%
10,COc1ccc(NC(=O)N(C)C[C@H]2Oc3ccc(NS(=O)(=O)c4ccc(C)cc4)cc3C(=O)N([C@@H](C)CO)C[C@H]2C)cc1,2.38%
11,COc1cccc(S(=O)(=O)N(C)C[C@@H]2Oc3cc(C4=CCCCC4)ccc3S(=O)(=O)N([C@H](C)CO)C[C@H]2C)c1,65.8% (active)
12,C[C@H]1CN([C@@H](C)CO)S(=O)(=O)c2ccc(C#CCN(C)C)cc2O[C@H]1CN(C)C(=O)c1ccccc1F,-3.76%
13,C[C@@H]1CN([C@H](C)CO)C(=O)c2cc(NC(=O)Nc3ccc(C(F)(F)F)cc3)ccc2O[C@@H](C)CCCCO[C@@H]1CN(C)Cc1ccc(C(F)(F)F)cc1,-27.4%
14,O=C(Nc1ccccc1F)N1CC(=O)N2[C@H](C1)[C@@H](c1ccc(C#CC3CC3)cc1)[C@@H]2CO,-14.6%
15,CN1C(=O)c2cc(NC(=O)c3ccc(F)cc3)ccc2OC[C@H]2O[C@H](CC(=O)N3CCOCC3)CC[C@@H]21,-0.681%
16,C[C@H](CO)N1C[C@H](C)[C@@H](CN(C)Cc2ccc(Oc3ccccc3)cc2)Oc2ccc(NS(=O)(=O)c3ccc(F)cc3)cc2CC1=O,78.6% (active)
17,Cc1ccc(S(=O)(=O)N(C)C[C@H]2OCCCC[C@@H](C)Oc3ccc(NS(C)(=O)=O)cc3C(=O)N([C@H](C)CO)C[C@@H]2C)cc1,-9.1%
18,CS(=O)(=O)N(Cc1ccc(Cl)cc1)c1ccc(C(=O)NCCSCc2ccco2)cc1,61.6% (active)
19,C[C@@H]1CCCCO[C@@H](CN(C)S(=O)(=O)c2cccs2)[C@@H](C)CN([C@@H](C)CO)C(=O)c2cc(NS(=O)(=O)c3ccc(F)cc3)ccc2O1,32%
20,C=CCC[C@@H](Cc1ccc(F)cc1)C(=O)OC[C@@H](C)NC(=O)[C@H](CC=C)CC(=O)N(CCO)Cc1ccccc1,31.4%

row,SMILES,inhibition
1,COc1cccc(CN(C)C[C@H]2OCc3ccccc3-c3c(n(C)c4ccccc34)C(=O)N([C@@H](C)CO)C[C@@H]2C)c1,11%
2,O=C(C[C@@H]1C=C[C@H](NC(=O)CN2CCOCC2)[C@@H](CO)O1)NC1CCC1,-5.79%
3,Cc1ccc(-c2cn3cc(C)ccc3n2)cc1,91.9% (active)
4,COc1ccccc1-c1ccc2c(c1)[C@H]1[C@H](CCN1S(=O)(=O)c1ccccc1)[C@@H](CO)N2,48.7%
5,COc1ccc(S(=O)(=O)Nc2ccc3c(c2)C(=O)N([C@@H](C)CO)C[C@@H](C)[C@H](CN(C)Cc2ccc(C(F)(F)F)cc2)OCCCC[C@@H](C)O3)cc1,27.5%
6,C[C@H](CO)N1C[C@H](C)[C@H](CN(C)C(=O)Nc2ccc3c(c2)OCO3)Oc2cc(C#Cc3ccncc3)ccc2S1(=O)=O,72.2% (active)
7,Cc1noc(C)c1S(=O)(=O)Nc1ccc2c(c1)C(=O)N([C@@H](C)CO)C[C@@H](C)[C@@H](CN(C)Cc1ccccc1)OCCCC[C@H](C)O2,27.1%
8,CCCNC(=O)N1[C@@H]2c3ccc(-c4ccccc4OC)c(=O)n3C[C@H]1[C@H](CO)[C@H]2C(=O)N(C)C,-4.26%
9,O=C(c1cccnc1)N1CC[C@H]2[C@H](CO)Nc3ccc(-c4ccc(F)cc4)cc3[C@H]21,1.77%
10,C[C@@H]1CCCCO[C@H](CN(C)CC2CC2)[C@@H](C)CN([C@H](C)CO)C(=O)c2cc(NC(=O)Nc3ccc(F)cc3)ccc2O1,2.41%
11,C[C@@H]1CCCCO[C@H](CN(C)C(=O)NC2CCCCC2)[C@H](C)CN([C@H](C)CO)C(=O)c2cc(NS(=O)(=O)c3ccc(Cl)cc3)ccc2O1,53.7%
12,CCOC(=O)c1c(C)[nH]c(C)c1S(=O)(=O)NCCCc1ccco1,-4.09%
13,Cc1ccc(S(=O)(=O)N(C)C[C@@H]2OCCCC[C@@H](C)Oc3ccc(NS(=O)(=O)c4ccccc4)cc3C(=O)N([C@H](C)CO)C[C@@H]2C)cc1,-6.72%
14,CCC(=O)Nc1ccc2c(c1)nc(CCN1CCN(c3ccccn3)CC1)n2C,-3.44%
15,CC(/C=N/NC(=O)c1cc(-c2ccc3ccccc3c2)n[nH]1)=C\c1ccco1,-6.24%
16,C[C@@H]1CN([C@H](C)CO)S(=O)(=O)c2ccc(C#CCC3CCCC3)cc2O[C@H]1CN(C)C(=O)CC1CC1,23.3%
17,O=C(CC(=O)N/N=C\c1ccc(F)cc1)NCCc1ccccc1,16.1%
18,Cc1ccc(COc2ccc(/C=N/NC(=O)CN3CCCCC3)cc2)cc1,-222%
19,COc1ccc(C(=O)NNC(=O)c2cc(C)[nH]n2)cc1,-12.8%
20,Oc1c(Cl)cc(Cl)c(Cl)c1Cc1c(O)c(Cl)cc(Cl)c1Cl,107% (active)
